Out of some 42,000 sequences screened, about 3,100 (7.4%) were called active. Rule as the data show it: active = GI50 up to about 1.1 µM and inactive = higher. The list is a sample of the results. Measured potencies and affinities stand elsewhere.
Tested on: Hs-578T

| Substance | GI50 [µM] |
| --- | --- |
| CISPLATIN, CHEMBL11359 | 4.98 |
| [Bis(aminomethyl)tetramethylenesilane]tetrachloropaltinum(IV), CHEMBL2146189 | 21.2 |
| [Bis(aminomethyl)dimethylsilane]tetrachloroplatinum(IV), CHEMBL2146190 | > 100 |
| [Bis(aminomethyl)pentamethylenesilane]dichloropaltinum(II), CHEMBL2146202 | 1.18 |
| [Bis(aminomethyl)tetramethylenesilane]dichloropaltinum(II), CHEMBL2146205 | 32.4 |
| [Bis(aminomethyl)pentamethylenesilane]tetrachloropaltinum(IV), CHEMBL2146204 | 28.8 |
